± gives the standard deviation of the averaged measurements.
These targets were tested with CCC1CCC(=O)O1 [γ-hexalactone] (assay: control-subtracted net OSN firing rate; higher = stronger neuronal activation). Conditions: odorant dilution (vol/vol): 1/100.
Experimental: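 Single sensillum recordings from olfactory sensory neurons. The neurons sit in the maxillary palp or antennal sensilla of D. melanogaster (wild type, mutants, or at1 empty-neuron lines expressing Or42a homologs or the A181D S307P mutant) and of four Scaptomyza species. Each odorant was given as a 1 s pulse from 20 µl loaded on filter paper at 1:100 vol/vol, diluted in mineral oil (γ-hexalactone in DMSO). Spikes were counted in a 0.5 s window starting 0.2 s after onset, background was subtracted, the count was doubled, and the mean solvent-control response was subtracted.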
Canton-S ab10b was tested, and the “control-subtracted net OSN firing rate” value was -0.2 ± 5.2 spikes/s. For Canton-S ab1b, the “control-subtracted net OSN firing rate” value was 2.5 ± 8.5 spikes/s. In the case of Or67dGal4; UAS-A181D S301P at1, the “control-subtracted net OSN firing rate” value is reported as 42.6 ± 20 spikes/s. Canton-S ab8a was tested, and the “control-subtracted net OSN firing rate” value was 3.2 ± 11 spikes/s. With Canton-S pb2b the “control-subtracted net OSN firing rate” value was -2.5 ± 3.8 spikes/s. With Canton-S pb2a the “control-subtracted net OSN firing rate” value was -7.5 ± 12 spikes/s. With Canton-S ab1a the “control-subtracted net OSN firing rate” value was 0.25 ± 12 spikes/s. Canton-S ai3a was tested, and the “control-subtracted net OSN firing rate” value was -1.5 ± 3.4 spikes/s.
